# Data taken from PubChem BioAssay (NCATS).
# Records with an inconclusive call do not appear. Unmarked numbers belong to inactive results. The source made the active and inactive calls. The call rests on the fitted dose curve; in most records, active means well fitted curve in the direction sought with a large enough effect; inconclusive means small, poorly fitted or top-dose-only effect, or another doubt; inactive means no such curve, though single readings can be large; an effect the other way counts as inactive or inconclusive.
# Assay: High Content Imaging Cell-Based qHTS for Inhibitors of the mTORC1 Signaling Pathway in MEF (Tsc2-/-, p53-/-) Cells (AID 2666);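 further: percent of cells scored positive for phospho-rpS6 Ser235/236 immunostaining by imaging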
# Conditions: at 38.3 µM (top of the series)
# In short: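 Cells were plated, dosed with compound after 24 hrs, and incubated another 24 hrs at 37 degree Celsius. Fixed cells were immunostained for phospho-rpS6 Ser235/236 and counterstained, and the normalized signal was scored as % active cells against rapamycin and DMSO controls.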
row,Compound,outcome
1,O=C(Nc1nc2ccccc2n1CCN1CCOCC1)c1cccc([N+](=O)[O-])c1,inactive
2,C[C@]12CCC(=O)C=C1CC[C@@H]1[C@@H]2[C@@H](O)C[C@@]2(C)[C@H]1CC[C@]2(O)C(=O)CO,inactive
3,NNCCc1ccccc1,inactive
4,NC(N)=NC(=O)c1nc(Cl)c(N)nc1N,inactive
5,NCCc1ccc(O)c(O)c1,inactive
6,Cc1[nH]c(=O)c(C#N)cc1-c1ccncc1,inactive
7,NC[C@H](O)c1ccc(O)c(O)c1,inactive
8,Cc1[nH]c(=O)c(C#N)cc1-c1ccc2nccn2c1,inactive
9,Cc1cccc(-c2[nH]c(C(C)(C)C)nc2-c2ccc3nccnc3c2)n1,inactive
10,OC(CCN1CCCCC1)(c1ccccc1)C1CC2C=CC1C2 (centres undefined),inactive
11,O=C1CCc2cc(OCCCCc3nnnn3C3CCCCC3)ccc2N1,inactive
12,Cc1oncc1C(=O)Nc1ccc(C(F)(F)F)cc1,inactive
13,Nc1ncnc2nc(-c3ccc(N4CCOCC4)nc3)cc(-c3cccc(Br)c3)c12,inactive
14,Nc1nc2ccc(OC(F)(F)F)cc2s1,inactive
15,Nc1nc2c(ncn2COCCO)c(=O)[nH]1,inactive
16,Clc1cccc(Cl)c1NC1=NCCN1,inactive
17,c1ccc([C@H]2CN3CCSC3=N2)cc1,inactive
18,CC(C)(Sc1ccc(CCN(CCCCC2CCCCC2)C(=O)NC2CCCCC2)cc1)C(=O)O,inactive
19,Cn1cnc([N+](=O)[O-])c1Sc1ncnc2nc[nH]c12,inactive
20,CCC(C)N(C)C(=O)c1cc2ccccc2c(-c2ccccc2Cl)n1 (centres undefined),inactive
21,Oc1ccc(C2CNCCc3c2cc(O)c(O)c3Cl)cc1 (centres undefined),inactive
22,CCOC(=O)C1=C[C@]2(CC)CCCN3CCc4c(n1c1ccccc41)[C@@H]32,inactive
23,OC(CN1CCC(Cc2ccc(F)cc2)CC1)c1ccc(Cl)cc1 (centres undefined),inactive

# Assay: High Content Imaging Cell-Based qHTS for Inhibitors of the mTORC1 Signaling Pathway in MEF Cells (AID 2667);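 further: Tsc2-/- p53-/- MEFs stably re-expressing wild-type Tsc2 exposed 24 h; plate controls were DMSO wells for no effect and rapamycin control wells for full effect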
# Conditions: series mostly up to 38.3 µM; activity change, negative = inhibition: at the top concentration
# In short: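 Immunofluorescence for rpS6 phosphorylation in MEFs of Tsc2-/-, p53-/- background rescued with WT Tsc2. Compound exposure lasted 24 hrs. Inhibition was scored against rapamycin-treated control wells.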
row,Compound,"activity change, negative = inhibition [%]"
1,C[C@]12CCC(=O)C=C1CC[C@@H]1[C@@H]2[C@@H](O)C[C@@]2(C)[C@H]1CC[C@]2(O)C(=O)CO,-100
2,NNCCc1ccccc1,-100
3,NC(N)=NC(=O)c1nc(Cl)c(N)nc1N,-100
4,Cc1[nH]c(=O)c(C#N)cc1-c1ccncc1,-100
5,NC[C@H](O)c1ccc(O)c(O)c1,-100
6,Cc1[nH]c(=O)c(C#N)cc1-c1ccc2nccn2c1,-100
7,Cc1cccc(-c2[nH]c(C(C)(C)C)nc2-c2ccc3nccnc3c2)n1,-100
8,OC(CCN1CCCCC1)(c1ccccc1)C1CC2C=CC1C2 (centres undefined),-100
9,O=C1CCc2cc(OCCCCc3nnnn3C3CCCCC3)ccc2N1,-100
10,Cc1oncc1C(=O)Nc1ccc(C(F)(F)F)cc1,-100
11,Nc1ncnc2nc(-c3ccc(N4CCOCC4)nc3)cc(-c3cccc(Br)c3)c12,-100
12,Nc1nc2ccc(OC(F)(F)F)cc2s1,-100
13,Nc1nc2c(ncn2COCCO)c(=O)[nH]1,-100
14,Clc1cccc(Cl)c1NC1=NCCN1,-100
15,c1ccc([C@H]2CN3CCSC3=N2)cc1,-100
16,CC(C)(Sc1ccc(CCN(CCCCC2CCCCC2)C(=O)NC2CCCCC2)cc1)C(=O)O,-100
17,Cn1cnc([N+](=O)[O-])c1Sc1ncnc2nc[nH]c12,-100
18,CCC(C)N(C)C(=O)c1cc2ccccc2c(-c2ccccc2Cl)n1 (centres undefined),-100
19,Oc1ccc(C2CNCCc3c2cc(O)c(O)c3Cl)cc1 (centres undefined),-100
20,CCOC(=O)C1=C[C@]2(CC)CCCN3CCc4c(n1c1ccccc41)[C@@H]32,-100
21,OC(CN1CCC(Cc2ccc(F)cc2)CC1)c1ccc(Cl)cc1 (centres undefined),-79
